# Test results as given in PubChem BioAssay (NCATS).
# Records with an inconclusive call do not appear. The source made the active and inactive calls. Unless noted, calls come from the whole dose curve; as a rule, active = well fitted curve in the direction sought with a large enough effect; inconclusive = small, poorly fitted or top-dose-only effect, or another doubt; inactive = no such curve, though single readings can be large; an effect the other way counts as inactive or inconclusive.
# Columns and labels:
# [1] = target: Lysosomal acid glucosylceramidase (Homo sapiens) (UniProt P04062); experiment: Glucocerebrosidase-p2 (AID 348; in the data active = potency below about 10 µM; note: potency is the fitted concentration of half-maximal effect); conditions: purified GBA, blue fluorogenic substrate, 40 min
# Procedure, shortened: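 Compounds titrated from 0.6 nM upwards against 0.2 nM enzyme in pH 5.9 citric acid/KH2PO4, taurocholate, tween-20; blue fluorogenic substrate 80 uM, 40 min room temperature, stopped and read Ex 365/Em 440 for AC50.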
# [2] = AP1 Signaling Pathway (AID 357; active = well fitted curve in either direction with a large enough effect, not every such curve was filed as active;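 note: ME-180 reporter cells stimulated with EGF at its EC50 level; % is set by controls: 0 for no effect and ±100 for the full control effect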); conditions: ME-180 AP-1-bla reporter, EGF-induced, beta-lactamase ratio, 5 h; at 7.69 µM (top of the series) unless noted
# Procedure, shortened: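 Read-out was the 460nm/530nm emission ratio (excitation 405nm) after CCF4 loading for 2.5 hours at room temperature. Cells carried an AP-1-driven beta-lactamase reporter, were stimulated with EC50 EGF plus compound for 5 hours, and AC50 values came from titrations.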
# [3] = NFAT Signaling Pathway (AID 444; active = well fitted curve in either direction with a large enough effect, not every such curve was filed as active;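 note: carbachol stimulus at about its EC50 of 1 µM final; % is set by controls: 0 for no effect and ±100 for the full control effect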); conditions: Jurkat NFAT-bla M1, carbachol, beta-lactamase ratio, 5 h; at 7.69 µM (top of the series) unless noted
# Procedure, shortened: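 Jurkat cells carrying an NFAT-driven β-lactamase reporter and co-transfected muscarinic M1 receptor were treated with compound plus carbachol (1 uM final, an EC50 level) for 5 h at 37 °C. CCF4 loading followed for 1 h at RT; 460/530 nm ratio gave %activity.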
# [4] = Stat Signaling Pathway (AID 446; active = well fitted curve in either direction with a large enough effect, not every such curve was filed as active;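 note: ME-180 cervical cancer cells given 40 pM IL-6 alongside compound; SIE-controlled beta-lactamase reporter measured as 460/530 nm FRET emission ratio; % is set by controls: 0 for no effect and ±100 for the full control effect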); conditions: ME-180 SIE beta-lactamase reporter, IL-6 stimulated, 5 h; at 7.69 µM (top of the series) unless noted
# Procedure, shortened: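 ME-180 cells carrying a SIE-driven beta-lactamase reporter are stimulated with 40 pM IL-6 for 5 h at 37C in the presence of compound. The 460/530 nm FRET substrate ratio is read after 2.5 h at RT. Data are normalised to 300 pM IL-6 and to 125 nM JAK inhibitor controls.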
# [5] = target: Glucocorticoid receptor (Homo sapiens) (UniProt P04150); experiment: GR-GFP Redistribution (AID 450;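 active = compounds whose dose series gives a full or clear partial fitted curve of increased nuclear translocation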; note: potency is the fitted concentration of half-maximal effect); conditions: U2OS GR-GFP nuclear translocation, laser cytometry, 2 h
# [6] = target: Glucocorticoid receptor (Homo sapiens) (UniProt P04150); experiment: GR-EFC Redistribution (AID 451; calls by dose curve; note: potency is the fitted concentration of half-maximal effect); conditions: CHO-K1 GR-EFC translocation, beta-gal luminescence, 2 h
# Procedure, shortened: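 CHO-K1 cells stably expressing nuclear-localized β-gal enzyme acceptor and GR fused C-terminally to the enzyme donor fragment; ligand-driven nuclear translocation restores β-gal by complementation. Compounds titrated up to 46 uM final, 2 h at 37 °C; luminescence read.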
# [7] = target: Mitogen-activated protein kinase 10 (Mus musculus) (UniProt Q61831); experiment: JNK3 AlphaScreen Assay (AID 530; active = well fitted curve in either direction with a large enough effect, not every such curve was filed as active;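 note: kinase came from lysate of stimulated human HepG2 cells; signal reports phosphorylation of biotinylated GST-cJun 1-79 at Ser73 with 10 µM ATP; % is set by controls: 0 for no effect and ±100 for the full control effect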); conditions: JNK3 lysate, c-Jun phosphorylation; series mostly up to 57.1 µM
# Procedure, shortened: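 Inhibitors reduce antibody binding to phosphorylated biotin-cJun, lowering AlphaScreen luminescence. Lysates from HepG2 cells pre-activated by IL-1beta plus TNF-alpha supplied JNK3; compounds were titrated.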
# [8] = target: 3',5'-cyclic-AMP phosphodiesterase 4B (Homo sapiens) (UniProt Q07343); experiment: qHTS Assay for Inhibitors of PDE-IV (AID 607; active = well fitted activation curve with a large enough effect in the main read-out, with a control signal flat, not every such curve was filed as active; note: % of control where 0% means no effect); conditions: HEK293 ACTOne CNG channel cells, membrane potential fluorescence; series mostly up to 22.9 µM
# Procedure, shortened: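 HEK293 ACTOne cells with CNG channel (1000/well), endogenous PDE4; membrane potential dye, compounds up to 22.9 uM final. Fluorescence Ex 535/Em 590; RO 20-1724 (100 uM final) as reference.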
# [9] = qHTS Assay for Lipid Storage Modulators (AID 1519; calls by dose curve); conditions: Drosophila S3 cells, BODIPY lipid droplet/cell ratio, laser cytometry, cells loaded with oleic acid; for activity change, negative = inhibition: at 57.5 µM (top of the series)
# Procedure, shortened: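 Cells seeded at 5,000 per well were treated with compounds over a concentration series and loaded with oleic acid (400 uM, as added). Lipid droplet fluorescence (488 nm excitation, 500-530 nm channel) was read by laser-scanning cytometry and normalized to 20 uM Triacsin C.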
# [10] = target: Dual specificity protein kinase CLK4 (Homo sapiens) (UniProt Q9HAZ1); experiment: qHTS Assay for Inhibitors of CDC-like Kinase 4 (Kinase-Glo Assay) (AID 1770); conditions: recombinant Clk4, Kinase-Glo ATP depletion luminescence; series mostly up to 66.7 µM; note: % is set by controls: 0 for no effect and ±100 for the full control effect; nearly all actives have a fitted effect of over 65% in size
# Procedure, shortened: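 Recombinant human Clk4 (25 nM) phosphorylated RS repeat peptide (100 uM) with 1 uM ATP in Tris pH 7.5/MgCl2/EGTA/DTT/Triton buffer for 4.5 h at room temperature. Residual ATP was quantified by Kinase-Glo luciferase luminescence.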
# [11] = target: Dual specificity protein kinase CLK4 (Homo sapiens) (UniProt Q9HAZ1); experiment: qHTS Assay for Inhibitors of CDC-like Kinase 4 (ADP-Glo Assay) (AID 1771); conditions: recombinant CLK4, ADP-Glo luminescence; series mostly up to 80 µM; note: % is set by controls: 0 for no effect and ±100 for the full control effect; nearly all actives have a fitted effect of over 70% in size
# Procedure, shortened: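 Luminescence from ADP-Glo reports ADP produced by 25 nM Clk4 acting on 100 uM RS repeat peptide with 1 uM ATP over 1 hr at room temperature; residual ATP is depleted before ADP is converted to ATP for detection.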
# [12] = target: Dual specificity protein kinase CLK4 (Homo sapiens) (UniProt Q9HAZ1); experiment: qHTS Assay for Inhibitors of CDC-like Kinase 4 (ADP-FP Assay) (AID 1795); conditions: Transcreener ADP fluorescence polarization; series mostly up to 50 µM; note: % is set by controls: 0 for no effect and ±100 for the full control effect; nearly all actives have a fitted effect of over 60% in size
# Procedure, shortened: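 Recombinant human Clk4 (6.25 nM) phosphorylated RS repeat peptide (100 uM) with 1 uM ATP in Tris pH 7.5/MgCl2/EGTA/DTT/Triton buffer for one hour. ADP was quantified by Transcreener competitive fluorescence polarization against an ADP calibration curve.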
# [13] = target: Ubiquitin carboxyl-terminal hydrolase 1 (Homo sapiens) (UniProt O94782); experiment: Inhibitors of USP1/UAF1: Pilot qHTS (AID 504865); conditions: purified USP1/UAF1, Ub-rhodamine cleavage fluorescence; series mostly up to 54.9 µM;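 note: rhodamine fluorescence freed from ubiquitin-rhodamine substrate followed over time; top concentration of the series differs between compounds; % is set by controls: 0 for no effect and ±100 for the full control effect; nearly all actives have a fitted effect of over 35% in size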
# Procedure, shortened: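 USP1/UAF1 complex (1nM) preincubated with compound 15 min at room temperature, then Ub-Rho substrate (150nM final) added. Fluorescence read kinetically at 480/540 nm, 6 reads every 60 seconds. Buffer: 50mM HEPES pH 7.8, 0.5mM EDTA, 0.1 mg/ml BSA, 1mM TCEP, 0.01% Tween-20.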
# [14] = Counterscreen qHTS for small molecule stabilizers of the endoplasmic reticulum resident proteome: GLuc-NoTag assay (AID 1508627); conditions: Gaussia luciferase NoTag secretion counterscreen, luminescence, thapsigargin 100 nM for final 4 h; series mostly up to 76.4 µM;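 note: SH-SY5Y cells given compound then 100 nM thapsigargin to empty ER calcium; 0% = thapsigargin alone and -100% = DMSO vehicle control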
# Procedure, shortened: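 SH-SY5Y cells stably expressing constitutively secreted GLuc (no SERCaMP tag) were pre-incubated 5 h, treated with compound for 19 h, then 100 nM thapsigargin for 4 h at 37C; medium GLuc read by coelenterazine luminescence.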
# [15] = Confirmatory qHTS for small molecule stabilizers of the endoplasmic reticulum resident proteome: Secreted ER Calcium Modulated Protein (SERCaMP) assay (AID 1508628); conditions: SERCaMP secreted luciferase ER calcium/proteostasis reporter; series mostly up to 76.3 µM; note: nearly all actives have a fitted effect of over 40% in size; note: potency is the fitted concentration of half-maximal effect
# Procedure, shortened: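 SH-SY5Y cells stably expressing GLuc-SERCaMP, treated 16 h with compound (primary 1.53, 7.67, 38.3 uM; confirmation 11 concentrations, up to 76.6 uM), then 100 nM thapsigargin for 4 h. Secreted Gaussia luciferase in medium read by coelenterazine luminescence.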
# [16] = target: Cytochrome P450 1A2 (Homo sapiens) (UniProt P05177); experiment: p450-cyp1a2 (AID 410; calls by dose curve; note: potency is the fitted concentration of half-maximal effect); conditions: recombinant CYP1A2, luciferin-ME demethylation, luminescence; series mostly up to 57 µM
# Procedure, shortened: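 Luminescent readout of luciferin formed from Luciferin-ME by human CYP1A2; data normalized against complete inhibition by 57 uM furafylline. Enzyme 20nM, substrate 100uM at Km, 100mM KPO4 buffer, 60 min reaction at room temperature.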
# [17] = target: Cytochrome P450 3A4 (Homo sapiens) (UniProt P08684); experiment: qHTS Assay for Activators of Cytochrome P450 3A4 (AID 885); conditions: recombinant CYP3A4, Luciferin-PPXE luminescence, 60 min; series mostly up to 57.1 µM; note: nearly all actives have a fitted effect of over 65% in size
# Procedure, shortened: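 Human CYP3A4 (20 nM) with Luciferin-PPXE at 25 uM (its KM) in 200 mM KPO4; 10 min compound preincubation, then NADPH regeneration and 60 min reaction at RT. Luciferin read by luminescence; normalized to 57 uM ketoconazole full inhibition.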
# [18] = Cell Viability qHTS for small molecule stabilizers of the endoplasmic reticulum resident proteome (AID 1508629); conditions: cell viability counter-screen, 100 nM thapsigargin for final 4 h
# [19] = target: Cytochrome P450 2C19 (Homo sapiens) (UniProt P33261); experiment: qHTS Assay for Inhibitors and Substrates of Cytochrome P450 2C19 (AID 899); conditions: recombinant CYP2C19, luciferin-H EGE luminescence; series mostly up to 57.1 µM; note: % is set by controls: 0 for no effect and ±100 for the full control effect; nearly all actives have a fitted effect of over 60% in size
# Procedure, shortened: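 NADPH-dependent conversion of Luciferin-H EGE (10uM, at KM) by 5nM enzyme in 50mM KPO4, 60 min at 37C following 10 min compound preincubation. Stopped with luciferin detection buffer; luminescence read after 20 min.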
# [20] = measured here: cell count channel max response
# [21] = measured here: lipid channel max response
# Chain of Dual specificity protein kinase CLK4 (Homo sapiens) (Q9HAZ1 whole entry, looked up): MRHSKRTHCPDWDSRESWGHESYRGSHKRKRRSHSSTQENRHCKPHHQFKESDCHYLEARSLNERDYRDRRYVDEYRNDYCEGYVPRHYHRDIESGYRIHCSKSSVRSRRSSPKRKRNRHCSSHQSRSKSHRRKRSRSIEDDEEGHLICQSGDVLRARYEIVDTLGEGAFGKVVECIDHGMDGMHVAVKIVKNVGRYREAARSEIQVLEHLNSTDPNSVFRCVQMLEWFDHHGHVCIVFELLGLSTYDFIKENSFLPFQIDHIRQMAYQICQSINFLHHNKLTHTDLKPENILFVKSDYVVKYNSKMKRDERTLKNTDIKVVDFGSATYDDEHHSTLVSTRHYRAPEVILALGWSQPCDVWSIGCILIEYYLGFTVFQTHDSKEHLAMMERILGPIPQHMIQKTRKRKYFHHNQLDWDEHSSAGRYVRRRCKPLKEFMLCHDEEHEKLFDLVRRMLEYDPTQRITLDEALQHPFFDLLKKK
# Chain of Lysosomal acid glucosylceramidase (Homo sapiens) (P04062 whole entry, looked up): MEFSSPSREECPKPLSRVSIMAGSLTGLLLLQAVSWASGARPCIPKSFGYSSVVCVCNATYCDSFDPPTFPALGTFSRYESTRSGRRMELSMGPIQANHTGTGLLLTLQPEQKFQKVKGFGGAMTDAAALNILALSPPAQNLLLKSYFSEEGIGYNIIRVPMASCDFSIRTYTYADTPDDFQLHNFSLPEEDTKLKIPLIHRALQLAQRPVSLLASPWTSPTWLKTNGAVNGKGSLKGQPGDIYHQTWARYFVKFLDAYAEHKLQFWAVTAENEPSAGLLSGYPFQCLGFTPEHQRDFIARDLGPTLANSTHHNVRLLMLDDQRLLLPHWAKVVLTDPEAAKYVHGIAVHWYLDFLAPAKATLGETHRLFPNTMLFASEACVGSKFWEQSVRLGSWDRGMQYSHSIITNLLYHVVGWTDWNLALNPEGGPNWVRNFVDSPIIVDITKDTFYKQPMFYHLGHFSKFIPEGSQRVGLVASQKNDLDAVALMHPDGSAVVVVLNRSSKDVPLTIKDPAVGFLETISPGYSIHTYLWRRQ
# Chain of Glucocorticoid receptor (Homo sapiens) (P04150 whole entry, looked up, the tested form may be a part): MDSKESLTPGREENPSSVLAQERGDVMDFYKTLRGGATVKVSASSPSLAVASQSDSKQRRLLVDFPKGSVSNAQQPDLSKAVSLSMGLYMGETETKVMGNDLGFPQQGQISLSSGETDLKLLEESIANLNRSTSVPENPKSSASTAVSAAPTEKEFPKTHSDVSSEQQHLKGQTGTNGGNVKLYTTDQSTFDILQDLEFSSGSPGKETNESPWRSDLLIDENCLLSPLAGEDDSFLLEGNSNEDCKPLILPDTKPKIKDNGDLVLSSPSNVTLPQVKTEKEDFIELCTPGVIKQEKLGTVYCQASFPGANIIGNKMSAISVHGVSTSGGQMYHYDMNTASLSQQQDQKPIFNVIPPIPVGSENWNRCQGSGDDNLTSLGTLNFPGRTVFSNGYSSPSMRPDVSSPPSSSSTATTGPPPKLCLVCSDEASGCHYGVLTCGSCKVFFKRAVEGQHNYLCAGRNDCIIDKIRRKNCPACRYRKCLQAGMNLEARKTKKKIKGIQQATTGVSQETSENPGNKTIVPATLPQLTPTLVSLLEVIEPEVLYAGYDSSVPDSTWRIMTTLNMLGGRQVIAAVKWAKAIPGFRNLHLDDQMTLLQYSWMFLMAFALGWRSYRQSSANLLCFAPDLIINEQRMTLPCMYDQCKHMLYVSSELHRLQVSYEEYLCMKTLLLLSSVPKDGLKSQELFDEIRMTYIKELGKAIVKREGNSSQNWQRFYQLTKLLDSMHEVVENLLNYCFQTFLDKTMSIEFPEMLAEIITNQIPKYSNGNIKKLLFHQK
# Chain of 3',5'-cyclic-AMP phosphodiesterase 4B (Homo sapiens) (Q07343 whole entry, looked up): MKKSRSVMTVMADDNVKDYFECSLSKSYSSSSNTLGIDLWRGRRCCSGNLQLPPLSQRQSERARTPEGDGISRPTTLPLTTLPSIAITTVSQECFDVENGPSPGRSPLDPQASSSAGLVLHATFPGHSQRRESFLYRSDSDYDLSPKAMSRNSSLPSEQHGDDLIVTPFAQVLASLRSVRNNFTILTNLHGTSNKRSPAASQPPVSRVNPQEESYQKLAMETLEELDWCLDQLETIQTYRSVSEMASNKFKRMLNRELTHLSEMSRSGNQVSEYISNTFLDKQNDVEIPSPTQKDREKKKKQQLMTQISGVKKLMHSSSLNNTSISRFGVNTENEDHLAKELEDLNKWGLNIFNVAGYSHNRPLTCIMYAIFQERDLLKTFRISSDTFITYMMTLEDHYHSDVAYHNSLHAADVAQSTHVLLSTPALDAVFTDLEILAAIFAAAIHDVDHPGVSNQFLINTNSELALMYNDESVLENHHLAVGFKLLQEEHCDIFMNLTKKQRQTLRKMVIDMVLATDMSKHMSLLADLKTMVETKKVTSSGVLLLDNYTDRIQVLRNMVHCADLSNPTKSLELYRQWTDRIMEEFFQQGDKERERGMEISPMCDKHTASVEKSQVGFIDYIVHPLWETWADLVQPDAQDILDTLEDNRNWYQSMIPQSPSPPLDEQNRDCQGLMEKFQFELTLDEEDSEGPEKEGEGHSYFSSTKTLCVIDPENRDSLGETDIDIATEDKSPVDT
# Chain of Cytochrome P450 1A2 (Homo sapiens) (P05177 whole entry, looked up): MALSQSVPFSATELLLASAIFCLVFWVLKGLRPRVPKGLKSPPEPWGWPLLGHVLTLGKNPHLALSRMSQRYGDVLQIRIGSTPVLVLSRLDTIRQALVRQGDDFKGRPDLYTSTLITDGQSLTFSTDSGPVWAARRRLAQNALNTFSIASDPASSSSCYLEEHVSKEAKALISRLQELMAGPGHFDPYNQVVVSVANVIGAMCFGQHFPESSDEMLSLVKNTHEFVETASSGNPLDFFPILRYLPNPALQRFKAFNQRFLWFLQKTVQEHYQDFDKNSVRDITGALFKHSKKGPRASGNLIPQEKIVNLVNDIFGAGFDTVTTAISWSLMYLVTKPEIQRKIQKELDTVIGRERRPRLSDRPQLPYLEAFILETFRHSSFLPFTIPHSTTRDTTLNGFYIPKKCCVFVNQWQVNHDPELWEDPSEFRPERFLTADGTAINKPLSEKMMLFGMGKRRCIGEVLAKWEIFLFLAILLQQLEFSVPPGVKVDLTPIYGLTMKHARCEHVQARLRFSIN
# Chain of Cytochrome P450 3A4 (Homo sapiens) (P08684 whole entry, looked up): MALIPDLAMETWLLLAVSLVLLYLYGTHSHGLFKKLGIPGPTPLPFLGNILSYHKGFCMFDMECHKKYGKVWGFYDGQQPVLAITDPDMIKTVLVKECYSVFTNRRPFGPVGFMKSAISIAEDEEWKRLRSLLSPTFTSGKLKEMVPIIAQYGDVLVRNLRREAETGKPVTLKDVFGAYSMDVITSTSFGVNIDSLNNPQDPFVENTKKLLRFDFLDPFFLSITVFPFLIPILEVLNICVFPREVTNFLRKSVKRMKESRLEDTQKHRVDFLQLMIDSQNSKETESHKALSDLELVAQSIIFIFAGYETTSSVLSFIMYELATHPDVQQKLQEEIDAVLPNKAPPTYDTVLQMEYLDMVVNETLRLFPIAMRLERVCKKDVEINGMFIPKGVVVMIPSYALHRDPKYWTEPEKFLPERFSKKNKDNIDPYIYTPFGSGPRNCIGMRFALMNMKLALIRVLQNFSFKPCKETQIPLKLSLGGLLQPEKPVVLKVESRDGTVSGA
# Chain of Ubiquitin carboxyl-terminal hydrolase 1 (Homo sapiens) (O94782 whole entry, looked up): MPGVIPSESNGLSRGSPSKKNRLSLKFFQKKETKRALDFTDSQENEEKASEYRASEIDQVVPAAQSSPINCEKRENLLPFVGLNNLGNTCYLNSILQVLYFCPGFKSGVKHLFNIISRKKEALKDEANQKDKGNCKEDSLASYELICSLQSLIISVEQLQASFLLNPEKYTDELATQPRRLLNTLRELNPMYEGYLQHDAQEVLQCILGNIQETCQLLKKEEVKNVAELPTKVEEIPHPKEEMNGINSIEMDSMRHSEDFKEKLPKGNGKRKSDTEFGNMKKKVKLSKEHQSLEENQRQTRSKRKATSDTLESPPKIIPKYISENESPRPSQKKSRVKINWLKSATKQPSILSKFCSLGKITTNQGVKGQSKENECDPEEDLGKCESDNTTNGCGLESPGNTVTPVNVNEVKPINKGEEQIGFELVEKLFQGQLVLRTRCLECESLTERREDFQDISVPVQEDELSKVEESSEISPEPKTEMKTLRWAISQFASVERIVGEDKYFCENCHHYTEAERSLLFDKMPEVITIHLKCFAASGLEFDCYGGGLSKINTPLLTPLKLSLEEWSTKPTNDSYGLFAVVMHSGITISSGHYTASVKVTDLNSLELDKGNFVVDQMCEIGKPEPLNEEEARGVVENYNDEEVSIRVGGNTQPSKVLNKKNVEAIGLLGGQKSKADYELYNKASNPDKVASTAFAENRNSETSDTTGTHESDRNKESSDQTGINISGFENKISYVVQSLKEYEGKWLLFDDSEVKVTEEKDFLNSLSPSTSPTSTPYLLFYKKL
# Chain of Cytochrome P450 2C19 (Homo sapiens) (P33261 whole entry, looked up): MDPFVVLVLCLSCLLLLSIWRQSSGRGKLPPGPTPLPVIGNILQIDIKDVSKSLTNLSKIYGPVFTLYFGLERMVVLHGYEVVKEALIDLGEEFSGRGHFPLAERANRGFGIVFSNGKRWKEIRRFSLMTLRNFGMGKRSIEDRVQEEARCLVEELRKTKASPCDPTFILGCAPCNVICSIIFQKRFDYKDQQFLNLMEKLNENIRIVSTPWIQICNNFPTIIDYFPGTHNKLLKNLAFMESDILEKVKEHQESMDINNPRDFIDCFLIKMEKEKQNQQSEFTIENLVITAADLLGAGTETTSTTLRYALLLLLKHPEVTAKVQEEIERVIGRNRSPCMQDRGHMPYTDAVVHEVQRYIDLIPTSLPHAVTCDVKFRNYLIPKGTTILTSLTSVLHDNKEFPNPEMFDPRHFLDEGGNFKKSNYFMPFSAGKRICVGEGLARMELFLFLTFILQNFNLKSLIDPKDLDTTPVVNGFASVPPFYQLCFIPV
smiles,measurement,setting,value
COc1cccc(Cn2c(=O)c(C)nc3cnc(N4CCN(C)CC4)nc32)c1,Potency,[1],> 11.4 µM (inactive)
same,"activity change, negative = inhibition",[2],-0.444% (inactive)
same,"activity change, negative = inhibition",[3],5.99% (inactive)
same,"activity, negative = inhibition",[4],-11.6% (inactive)
same,Potency,[5],> 9.22 µM (inactive)
same,Potency,[6],> 46 µM (inactive)
same,outcome,[7],inactive
same,Potency,[8],inactive
same,"activity change, negative = inhibition",[9],-3.34% (inactive)
same,max response,[9]; [20],13.5%
same,max response,[9]; [21],7.13%
same,Potency,[10],inactive
same,Potency,[11],inactive
same,Potency,[12],inactive
same,Potency,[13],inactive
same,Potency,[14],inactive
same,Potency,[15],inactive
O=c1c(-c2cccs2)nc2cnc(N3CCNCC3)nc2n1-c1ccccc1,Potency,[1],> 11.4 µM (inactive)
same,Potency,[16],2.51 µM (active)
same,Potency,[5],> 9.22 µM (inactive)
same,Potency,[6],> 46 µM (inactive)
same,outcome,[7],inactive
same,Potency,[8],inactive
same,Potency,[17],inactive
same,Potency,[14],inactive
same,Potency,[15],inactive
same,max response,[18],6.37% (inactive)
Cc1nc2cnc(N3CCNCC3)nc2n(Cc2ccc(F)cc2)c1=O,Potency,[1],> 11.4 µM (inactive)
same,"activity change, negative = inhibition",[2],7.46% (inactive)
same,Potency,[16],12.6 µM (active)
same,"activity change, negative = inhibition",[3],-14.9% (inactive)
same,"activity, negative = inhibition",[4],7.66% (inactive)
same,Potency,[5],> 9.22 µM (inactive)
same,Potency,[6],> 46 µM (inactive)
same,outcome,[7],inactive
same,Potency,[17],inactive
same,Potency,[19],inactive
same,"activity change, negative = inhibition",[9],2.97% (inactive)
same,max response,[9]; [20],14.9%
same,max response,[9]; [21],19.5%
same,Potency,[14],inactive
same,Potency,[15],20 µM (active)
same,max response,[18],11.4% (inactive)
Cc1ccc(-n2c(C)cc(/C=N/NC(=O)c3ccncc3)c2C)cc1C,Potency,[14],inactive
same,Potency,[15],inactive
same,max response,[18],2.93% (inactive)
